L3MBTL1 inh: L3MBTL1 (human) inhibition; Potency, µM (series often up to 57.1 µM), without a hit: at the highest dose activity, negative = inhibition, hits mostly inhibitors; AlphaScreen L3MBTL1–H3K9me1 peptide binding; AID 485360; 230,000 tested, 0.66% active; Q9Y468; also: % is scaled to controls: 0 for no effect and ±100 for the full control effect; nearly all actives have a fitted effect of over 60% in size
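AlphaScreen proximity signal between nickel-chelate acceptor and streptavidin donor beads (final 10 ug/mL) reports binding of 50 nM L3MBTL1 to 75 nM biotin-H3 K9me1 peptide; complex incubated with compounds 30 min at room temperature; cefsulodin titration as control.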
Pol kappa inh: inhibitors of human DNA polymerase kappa; purified Pol kappa, fluorescent DNA synthesis assay, 10 min; Potency, µM (doses to about 107 µM), for the others: at the highest dose activity, negative = inhibition, actives largely listed as inhibitors; 400,000 tested, 0.53% active; AID 588579; also: % is scaled to controls: 0 for no effect and ±100 for the full control effect
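Activity was followed as the change in fluorescence between reads at 0 and 10 min after starting the reaction with 50 nM substrate. Beforehand, 10 nM polymerase had been preincubated with compound for 15 min at room temperature.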
POLB inh: DNA polymerase beta (human) inhibition; Pol beta primer extension/strand displacement, fluorescence kinetic; Potency, µM (top dose mostly 114 µM), inactives show top-dose activity change, negative = inhibition, actives largely listed as inhibitors; 340,000 tested, 1.3% active; also: % is scaled to controls: 0 for no effect and ±100 for the full control effect
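Homogeneous kinetic assay of primer extension and strand displacement by 10 nM Pol beta, preincubated 15 min at room temperature with compound before 50 nM substrate (final) was added. Read at 0 and 10 min; four-parameter Hill fit.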
Pol eta inh: DNA polymerase eta (human) inhibition; Q9Y253; recombinant Pol eta, fluorescent DNA replication assay; Potency, µM (doses to about 114 µM), for inactives: at the highest dose activity change, negative = inhibition, usual class: inhibitors; 390,000 tested, 1.2% active; also: % is scaled to controls: 0 for no effect and ±100 for the full control effect
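Pol eta at 10 nM preincubated with compounds 15 min at room temperature; reaction started with fluorescent substrate (50 nM final) and read kinetically at 0 and 10 min.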
Pol iota inh: DNA polymerase iota (human) inhibition | Q9UNA4 | Pol iota fluorescent replication assay, 10 min | Potency, µM (doses to about 115 µM), inactives show at the highest dose activity, negative = inhibition, most hits filed as inhibitors | 390,000 tested, 1% active | AID 588590
Target sequence (Q9UNA4 whole entry, looked up): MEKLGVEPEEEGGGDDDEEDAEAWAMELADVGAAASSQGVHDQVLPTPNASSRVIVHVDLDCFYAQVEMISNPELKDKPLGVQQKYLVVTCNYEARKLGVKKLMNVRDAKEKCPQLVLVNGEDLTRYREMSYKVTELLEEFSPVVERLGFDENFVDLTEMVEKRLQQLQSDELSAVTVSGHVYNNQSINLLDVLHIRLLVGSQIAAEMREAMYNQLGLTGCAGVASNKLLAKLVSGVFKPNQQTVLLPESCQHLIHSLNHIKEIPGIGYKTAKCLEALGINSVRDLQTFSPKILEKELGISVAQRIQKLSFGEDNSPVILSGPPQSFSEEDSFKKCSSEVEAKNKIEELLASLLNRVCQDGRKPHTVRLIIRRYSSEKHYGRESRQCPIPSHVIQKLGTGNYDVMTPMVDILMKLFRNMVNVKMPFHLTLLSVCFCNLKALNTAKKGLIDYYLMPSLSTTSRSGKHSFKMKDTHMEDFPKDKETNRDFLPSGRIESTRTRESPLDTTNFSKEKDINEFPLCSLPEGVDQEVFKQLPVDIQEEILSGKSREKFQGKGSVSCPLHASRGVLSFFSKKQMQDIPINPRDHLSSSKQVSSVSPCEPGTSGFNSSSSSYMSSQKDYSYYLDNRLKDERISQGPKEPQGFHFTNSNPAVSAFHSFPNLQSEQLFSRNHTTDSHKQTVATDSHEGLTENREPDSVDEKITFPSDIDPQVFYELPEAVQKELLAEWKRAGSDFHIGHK
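Fluorescent replication assay read twice, at 0 min and 10 min after adding 50 nM (final) substrate. Enzyme (10 nM) and compounds were first incubated 15 min at room temperature; enzyme-free buffer wells were negative controls.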
* hit, by the source's call; ? = inconclusive; · = no result given; [ ] = remark or other dose. Compounds with a hit are over-represented: about 2.4% of the library has one in this group of screens. Calls follow the shape of the dose curve; as a rule, active = well fitted curve in the direction sought with a large enough effect; inconclusive = small, poorly fitted or top-dose-only effect, or another doubt; inactive = no such curve, though single readings can be large; an effect the other way counts as inactive or inconclusive. Potency is read from the fitted curve at half-maximal effect.

SMILES	L3MBTL1 inh	Pol kappa inh	POLB inh	Pol eta inh	Pol iota inh
Cn1ccc2cc(S(=O)(=O)N3CCN(C(=O)Nc4ccccc4F)CC3)ccc21	·	-8%[60.1 µM]	-22%	-15%	5%
Cc1ccc(NC(=O)Nc2nc3ccc(S(C)(=O)=O)cc3s2)cc1	3%	-3%	·	79µM*	23%
COc1cccc(N2CCN(c3ncc4c(n3)CCN(Cc3ccc(Br)cc3)C4)CC2)c1	·	-6%[60.1 µM]	35%	-19%	12%
CCOc1ccc(Nc2nc(C)c(NC(=O)c3cccc(OC)c3)c(Nc3ccc(OCC)cc3)n2)cc1	·	-9%	0%	-29%	-17%
CC(=O)N(O)C/C=C/c1cccc(Oc2ccccc2)c1	·	12%[60.1 µM]	·	·	·
Cc1ccc(C(=O)OCc2cc(=O)n3nc(-c4cccs4)sc3n2)cc1	·	?	18µM*	89µM*	?
Cc1ccccc1-c1cc2c(nn1)-c1ccccc1C2=O	·	-6%	-2%	-14%	16µM*
Cc1ccc(N(CCC#N)C(=O)CSc2ccc3c(c2)OCCO3)cc1	10%	-12%	0%	-6%	1%
COc1ccccc1CCNC(=O)Cn1ccc2cc(S(=O)(=O)N3CCCCC3)ccc21	·	?	2%	-6%	89µM*
CCCC[C@@H]1CCCO[C@@](C(=O)NCc2ccc(S(C)(=O)=O)cc2)(C(F)(F)F)C1	·	-9%	·	·	-2%
CCS(=O)(=O)N1CCc2cc(C(=O)Nc3ccc(Br)cc3F)ccc21	·	-27%	-4%	3%	?
O=C(Cc1ccc(S(=O)(=O)N2CCOCC2)s1)Nc1ccccc1Br	-9%	?	35µM*	?	?
COc1cc(/C=N/Nc2ccc(C(=O)O)cc2)cc(OC)c1OC	4%	8%	14%	-6%	51%
CC(=O)N1CCC(C(=O)Nc2nnc(C(C)C)s2)CC1	·	-18%	·	·	12%
COC(=O)c1cc(C(=O)c2cc(F)ccc2O)cn2c(=O)c3c(C)c(C)sc3nc12	2%	-21%	32µM*	-15%	?
O=C1OC2(c3ccccc31)c1cc(I)c(O)c(I)c1Oc1c2cc(I)c(O)c1I	3.2µM*	27µM*	·	·	·
COc1cccc(-c2nc(S(=O)(=O)c3ccc(C)cc3)c(N3CCCCC3)o2)c1	·	9%	35%	·	6%
Cc1cc(C)nc(NS(=O)(=O)c2ccc(N/C=C\C(=O)c3ccc(Cl)cc3)cc2)n1	2%	-6%	?	-18%	?
CCC(CN(C)C)Oc1cc(NCc2ccccc2)c2ncn(C(C)C)c2c1 (configuration not stated)	?	-12%	·	-17%	14µM*
CCCc1cc(CN(C)C(=O)c2ccc(OC3CCN(C(C)=O)CC3)c(OC)c2)[nH]n1	·	·	·	-5%	·
COc1cc(/C=N/NC(=O)c2cc(-c3ccco3)nc3ccccc23)cc(OC)c1O	-23%	?	50µM*	?	45µM*
O=c1cc(CSc2nnc(-c3cccs3)n2Cc2ccccc2)nc2sc3ccccc3n12	?	79µM*	10µM*	?	13µM*
O=C(O)c1ccccc1-c1ccc(/C=C/c2cc(C(F)(F)F)[nH]c(=O)n2)o1	-17%	?	?	50µM*	?
CC(=O)N(c1ccc2oc(=O)sc2c1)S(=O)(=O)c1cccs1	-4%	5%	28%	-6%	?
C#C[C@@]1(O)CC[C@@H]2[C@H]3CCC4=C/C(=N\O)CC[C@H]4[C@@H]3CC[C@]21CC	·	0%[19.4 µM]	·	·	·
SMILES	L3MBTL1 inh	Pol kappa inh	POLB inh	Pol eta inh	Pol iota inh
O=C(/C=C/c1ccc(Br)cc1)c1ccc(NC(=O)c2ccco2)cc1	-5%	?	7.1µM*	?	?
CCOc1ccc(C(=O)NCC(=O)OCC(=O)N(C)CC(=O)Nc2ccccc2CC)cc1OCC	·	-16%	·	-13%	20%
CCCN(CCC)CCNC(=O)c1cc2c(-c3ccc(Cl)cc3)nn(C)c2s1	·	4%	25µM*	-3%	4%
O=c1c2c(nc3cc(-c4ccccc4)[nH]n13)CCS2	14%	-23%	0%	-1%	-13%
O=C(O)CCC(=O)N1CCc2cc(S(=O)(=O)N3CCN(c4ccc(F)cc4)CC3)ccc21	·	-8%	22µM*	-4%	?
CCN(CC)CCNc1ccc(CO)c2sc3ccccc3c(=O)c12	-2%	?	16µM*	-18%	20µM*
O=C1C=C(c2ccccc2)C(c2ccccc2)C1O (configuration not stated)	·	-15%	·	-7%	8%
COC(CNC(=O)c1ccc2c3c(onc13)-c1ccccc1C2=O)OC	?	-32%	0%	?	18µM*
Cc1ccc(C)c(N2CCN(S(=O)(=O)c3ccc4c(c3)CCN4C(=O)CCC(=O)O)CC2)c1	·	-14%	-27%	7%	-5%
COc1ccc(-c2csc(Nc3ccc(S(=O)(=O)Nc4cc(C)on4)cc3)n2)cc1C	?	4%	?	89µM*	2%
CC(C)CCC[C@@H](C)[C@H]1CC[C@H]2[C@@H]3CC[C@@H]4C[C@H](O)CC[C@]4(C)[C@H]3CC[C@]12C	·	4%[19.4 µM]	·	·	·
CCOc1cc(/C=N/N=C2/NC(=O)C(CC(=O)O)S2)ccc1OCc1ccccc1Cl (configuration not stated)	·	-7%	28µM*	?	-17%
O=c1c2c(nc3c(-c4ccc(Cl)cc4)c[nH]n13)CCC2	-8%	-9%	89µM*	-17%	20%
O=C(NCC(=O)N1CCN(Cc2c(F)cccc2Cl)CC1)c1cccs1	·	·	·	-10%	·
Cc1ccccc1NC(=O)Cc1cccs1	2%	-10%	0%	-1%	-8%
CC(C)NC(=O)c1cnc2sc(N3CCCCCC3)nn2c1=O	·	6%	7%	-17%	46%
CC(=O)N(C)c1ccc(N=Cc2cc3c(cc2[N+](=O)[O-])OCO3)cc1	·	-21%	·	-13%	76%
CC(/C=N/NC(=O)c1cc(-c2ccc(C)s2)[nH]n1)=C\c1ccccc1	6%	-3%	14%	-16%	56%
O=C(NC1CCSC1=O)c1ccccc1 (configuration not stated)	-4%	-5%	-2%	-11%	5%
CC(=O)Nc1ccc2c(c1)C(=O)c1ccccc1C2=O	-5%	-25%	0%	4%	?
CC(=O)C1=C(c2ccccc2)NC(=O)NC1c1ccc(O)c(O)c1 (configuration not stated)	?	79µM*	4µM*	?	40µM*
O=C(COC(=O)c1n[nH]c2ccccc12)NC(=O)NC12CC3CC(CC(C3)C1)C2	-9%	-8%	35µM*	?	-45%
Cc1cc(NS(=O)(=O)c2ccc(NC(=O)CCCOc3ccccc3C)cc2)nc(C)n1	·	-21%	-13%	79µM*	10µM*
O=c1[nH]c(=O)c2nc(-c3ccc(Cl)cc3)cnc2[nH]1	6%	-5%	2%	12%	31%
O=C1/C(=N\S(=O)(=O)c2cccs2)C([n+]2ccccc2)=C([O-])c2ccccc21	·	11%	?	32µM*	30%
COc1ccc(NC(=O)c2cc(-c3ccc(C)o3)nc3ccccc23)cc1OC	?	?	35µM*	?	?
CC[C@H](C)[C@H](NC(=O)[C@H](Cc1ccccc1)NC(=O)[C@H](CCC(=O)O)NC(=O)[C@H](CCCCN)NC(=O)[C@H](C)NC(=O)[C@H](C)NC(=O)[C@H](CCC(N)=O)NC(=O)CNC(=O)[C@H](CCC(=O)O)NC(=O)[C@H](CC(C)C)NC(=O)[C@H](Cc1ccc(O)cc1)NC(=O)[C@H](CO)NC(=O)[C@H](CO)NC(=O)[C@@H](NC(=O)[C@H](CC(=O)O)NC(=O)[C@H](CO)NC(=O)[C@@H](NC(=O)[C@H](Cc1ccccc1)NC(=O)[C@@H](NC(=O)CNC(=O)[C@H](CCC(=O)O)NC(=O)[C@H](C)NC(=O)[C@@H](N)Cc1cnc[nH]1)[C@@H](C)O)[C@@H](C)O)C(C)C)C(=O)N[C@@H](C)C(=O)N[C@@H](Cc1c[nH]c2ccccc12)C(=O)N[C@@H](CC(C)C)C(=O)N[C@H](C(=O)N[C@@H](CCCCN)C(N)=O)C(C)C	·	15%[60.1 µM]	·	·	·
